Assay results taken from PubChem BioAssay (NCATS).
Values joined by “and” are separate entries in the source; they are usually repeats but may differ in a detail not shown here. Equal values may be shown once. Results filed as inconclusive are left out. Active and inactive are the calls of the source. The call rests on the fitted dose curve; in most records, active means well fitted curve in the direction sought with a large enough effect; inconclusive means small, poorly fitted or top-dose-only effect, or another doubt; inactive means no such curve, though single readings can be large; an effect the other way counts as inactive or inconclusive.

How the values were obtained:
[1] = Viability qHTS for spleen associated tyrosine kinase inhibitor (SYKi) naive MV4-11 cells (AID 1963823); further: nearly all actives have a fitted effect of over 40% in size
Method in brief: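 Read-out: CellTiter-Glo luminescence. Exposure: 72 hr, 37 C, 5% CO2, 95% humidity. Cells: MV4-11 without SYK inhibitor history, 500/well, qHTS format.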

[2] = Quantitative highthroughput screen to assess conditional lethalithy of NOMO1 cells grown in RPMI1640 with untreated serum (RPMI+s) (AID 1963876); further: nearly all actives have a fitted effect of over 35% in size;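 on Viability: 100% = DMSO wells and 0% = empty wells without cells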
Method in brief: (§1)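 Each medium arm—HPLM with 10% dialyzed FBS, or RPMI1640 with 5 mM glucose and 10% untreated or dialyzed FBS—was screened against an 11-point, 3-fold compound titration for 48 h at 37 °C, with CellTiter-Glo luminescence as endpoint.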

[3] = Quantitative highthroughput screen to assess conditional lethalithy of NOMO1 cells grown in RPMI1640 with dialyzed fetal bovine serum (RPMI+ds) (AID 1963877); further: nearly all actives have a fitted effect of over 30% in size;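 on Viability: series mostly up to about 46 µM; 100% = DMSO control wells and 0% = empty wells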
Method in brief: as §1

[4] = Quantitative highthroughput screen to assess conditional lethalithy of P12 Ichikawa cells grown in Human Plasma-Like Medium with dialyzed fetal bovine serum (HPLM+ds) (AID 1963879); settings: Potency: viability; further: nearly all actives have a fitted effect of over 35% in size; on Viability: series mostly up to about 46 µM
Method in brief: as §1

[5] = Quantitative highthroughput screen to assess conditional lethalithy of P12 Ichikawa cells grown in RPMI1640 with dialyzed fetal bovine serum (RPMI+ds) (AID 1963880); settings: Potency: P12-Ichikawa viability; further: nearly all actives have a fitted effect of over 35% in size;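 on Viability: 100% = DMSO wells and 0% = empty wells on each plate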
Method in brief: as §1

[6] = Quantitative highthroughput screen to assess conditional lethalithy of P12 Ichikawa cells grown in RPMI1640 with untreated serum (RPMI+s) (AID 1963881); settings: Potency: viability; further: nearly all actives have a fitted effect of over 35% in size;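 on Viability: series mostly up to about 46 µM; 100% = DMSO wells and 0% = empty wells without cells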
Method in brief: as §1

[7] = Quantitative highthroughput screen to assess conditional lethalithy of SEM cells grown in Human Plasma-Like Medium with dialyzed fetal bovine serum (HPLM+ds) (AID 1963882); further: nearly all actives have a fitted effect of over 35% in size; on Viability: series mostly up to about 46 µM
Method in brief: as §1

[8] = Quantitative highthroughput screen to assess conditional lethalithy of SEM cells grown in RPMI1640 with unreated serum (RPMI+s) (AID 1963883); further: nearly all actives have a fitted effect of over 35% in size;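 on Viability: 100% = DMSO wells and 0% = empty wells without cells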
Method in brief: as §1

[9] = Quantitative highthroughput screen to assess conditional lethalithy of SEM cells grown in RPMI1640 with dialyzed fetal bovine serum (RPMI+ds) (AID 1963884); further: nearly all actives have a fitted effect of over 35% in size;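 on Viability: series mostly up to about 46 µM; 100% = DMSO control wells and 0% = empty wells without cells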
Method in brief: as §1

[10] = Cellular viability qHTS for adrenocortical cancer (ACC) cell line NCI-H295R (AID 1963990); further: nearly all actives have a fitted effect of over 60% in size;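 on activity change, negative = viability loss: 0% = DMSO only wells and -100% = full killing with cytotoxic reference compound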
Method in brief: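 Viability of NCI-H295R after 48 h of treatment (final up to 46 uM) measured through cellular ATP luminescence.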

[11] = Cellular viability qHTS for adrenocortical cancer (ACC) cell line SW-13 (AID 1963989); settings: SW-13 ACC cells viability, CellTiter-Glo, 48 h; activity (max response): active compounds read low; further: nearly all actives have a fitted effect of over 65% in size;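 on activity (max response): cells grown in serum-free medium with ITS supplement; on the % scale 0 is the no-effect control and ±100 the full control effect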
Method in brief: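 Here, serum-free SW-13 cultures were dosed up to 46 uM. Following 48 h, ATP-dependent luminescence (CellTiter-Glo) reported viable cells, and logistic modeling produced IC50 values.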

[12] = Quantitative highthroughput screen to assess conditional lethalithy of NOMO1 cells grown in Human Plasma-Like Medium with dialyzed fetal bovine serum (HPLM+ds) (AID 1963878); further: nearly all actives have a fitted effect of over 35% in size;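 on Viability: 100% = DMSO wells and 0% = empty wells on each plate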
Method in brief: as §1
Potency means the concentration at half of the fitted maximal effect.

Cc1cccc(Nc2ccncc2S(=O)(=O)NC(=O)NC(C)C)c1
inactive: Potency [1] | Potency [2] | Potency [3] | Potency [4] | Potency [5] | Potency [6] | Potency [7] | Potency [8] | Potency [9] | Potency [10]

CNc1nccc(-c2cccnc2Oc2cc(C(=O)Nc3cccc(C(F)(F)F)c3)ccc2C)n1
active: Potency [1] 517 nM and 1.18 µM
inactive: Potency [2] | Potency [4] | Potency [5] | Potency [7] | Potency [9]

O=C(O)C(O)Cc1ccc(O)c(O)c1 (configuration not stated)
active: Potency [1] 17.1 µM | Potency [3] 13.2 µM
inactive: Potency [2] | Potency [4] | Potency [5] | Potency [6] | activity (max response) [11] -1.27% | Potency [10]

CC(C)(C)c1cc(NC(=O)Nc2ccc(-c3cn4c(n3)sc3cc(OCCN5CCOCC5)ccc34)cc2)no1
inactive: Potency [1] | Potency [2] | Potency [3] | Potency [5] | Potency [6] | activity (max response) [11] 1.45% | Potency [10]

CCCCS(=N)(=O)CCC(N)C(=O)O (configuration not stated)
inactive: Potency [3] | Potency [9] | activity (max response) [11] 9.43% | Potency [10]
active: Potency [1] 24.1 µM | Potency [12] 16.6 µM

N[C@@H](CC(=O)N1CCn2c(nnc2C(F)(F)F)C1)Cc1cc(F)c(F)cc1F
inactive: Potency [1] | Potency [2] | Potency [12] | Potency [4] | Potency [5] | Potency [6] | activity (max response) [11] -2.25% | Potency [10]

COC(=O)Nc1nc2ccc(C(=O)c3ccc(F)cc3)cc2[nH]1
active: Potency [1] 731 nM and 332 nM | Potency [11] 0.355 µM | Potency [10] 0.112 µM
inactive: Potency [2] | Potency [3]

N#Cc1ccnc(N2C(=O)CC[C@H]2C(=O)N(c2cncc(F)c2)[C@H](C(=O)NC2CC(F)(F)C2)c2ccccc2Cl)c1
active: Potency [2] 2.34 µM | Potency [4] 1.48 µM | Potency [6] 2.95 µM | Potency [7] 3.31 µM | Potency [8] 1.32 µM | Potency [9] 3.31 µM
inactive: Potency [1] | activity (max response) [11] 6.3% | Potency [10]

Cc1cccc(Nc2nc(-c3ccncc3)cs2)c1
inactive: Potency [2] | Potency [12] | Potency [4]
active: Potency [1] 8.2 µM | Potency [5] 18.7 µM | Potency [10] 25.1 µM

Cc1cnc(-c2cc(N3CCN(C(=O)CCS(C)(=O)=O)CC3)ncc2Cl)c(C)c1
inactive: Potency [1] | Potency [2] | Potency [3] | Potency [4] | Potency [5] | Potency [6] | Potency [7] | Potency [8] | Potency [9] | activity (max response) [11] -0.258% | Potency [10]

NC(=NCc1ccccc1)NC(=O)c1nc(Cl)c(N)nc1N
inactive: Potency [7]
active: Potency [1] 3.32 µM | Potency [9] 14.8 µM

O=C(O)CCC=CCC[C@@H]1[C@H](N2CCCCC2)[C@@H](O)C[C@@H]1OCc1ccc(-c2ccccc2)cc1
inactive: Potency [1] | Potency [3] | Potency [4] | Potency [5] | Potency [7] | Potency [8] | Potency [9] | activity (max response) [11] -17.1% | Potency [10]

Clc1cc(Cl)cc(CNc2ncncc2-c2ccc3c(c2)OCO3)c1
active: Potency [1] 20.6 µM | Potency [8] 26.4 µM | Potency [11] 10 µM | Potency [10] 3.55 µM

C=C1C(=O)OC2/C=C(/C)CC/C=C(/C)CCC12 (configuration not stated)
active: Potency [1] 8.33 µM
inactive: activity (max response) [11] -9.66%

Cn1cc(C2=C(c3c4n(c5ccccc35)CCC(CN)C4)C(=O)NC2=O)c2ccccc21 (configuration not stated)
inactive: activity (max response) [11] -20.5% | activity change, negative = viability loss [10] -2.33% [at 9.17 µM]
active: Potency [1] 2.15 µM | Potency [3] 18.7 µM | Potency [7] 10.5 µM | Potency [8] 10.5 µM | Potency [9] 11.8 µM

Cc1ccc(Nc2nccc(N(C)c3ccc4c(C)n(C)nc4c3)n2)cc1S(N)(=O)=O
active: Potency [1] 0.742 µM | Potency [7] 16.6 µM | Potency [8] 14.8 µM | Potency [9] 14.8 µM
inactive: activity (max response) [11] -20.1% | Potency [10]

CC(C)C[C@H](NC(=O)[C@@H](O)[C@H](N)Cc1ccccc1)C(=O)O
inactive: Potency [1] | activity (max response) [11] 9.42% | Potency [10]
active: Potency [3] 20.9 µM

CN1CCN(C2CCC(n3cc(-c4ccc(Oc5ccccc5)cc4)c4c(N)ncnc43)CC2)CC1 (configuration not stated)
active: Potency [1] 0.0231 µM | Potency [11] 1.58 µM

C[C@@H]1COCCN1c1cc(=O)n2c(n1)N(Cc1cncc(Cl)c1)[C@H](C(F)(F)F)CC2
inactive: activity (max response) [11] 2.98% | Potency [10]
active: Potency [1] 6.51 µM | Potency [5] 9.33 µM | Potency [6] 9.33 µM

Cn1c(=O)c2c(ncn2CCO)n(C)c1=O
inactive: Potency [1] | activity (max response) [11] -10.8%

CC[C@@]1(O)C[C@H](O[C@H]2C[C@H](N(C)C)[C@H](O[C@H]3C[C@H](O)[C@H](O[C@H]4CCC(=O)[C@H](C)O4)[C@H](C)O3)[C@H](C)O2)c2c(cc3c(c2O)C(=O)c2c(O)cccc2C3=O)[C@@H]1C(=O)OC
active: Potency [1] 1.66 µM | Potency [12] 1.18 µM | Potency [5] 16.6 µM | Potency [9] 0.0662 µM | Potency [11] 10 µM | Potency [10] 22.4 µM
inactive: Potency [4]

C[C@H]1COc2c(N3CCN(C)CC3)c(F)cc3c(=O)c(C(=O)O)cn1c23
inactive: Potency [1] | activity (max response) [11] 6.21% | Potency [10]
active: Potency [3] 23.5 µM | Potency [4] 8.33 µM | Potency [6] 4.18 µM | Potency [8] 13.2 µM | Potency [9] 1.32 µM

Cc1oc(-c2ccccc2)nc1CCC(=O)c1ccc(CC2SC(=O)NC2=O)cc1 (configuration not stated)
inactive: Potency [1] | activity (max response) [11] -12.1%

COc1ccc2c(c1)c(CC(=O)O)c(C)n2C(=O)c1ccc(Cl)cc1
inactive: Potency [1] | Potency [12] | Potency [4] | Potency [5] | Potency [6] | Potency [7] | Potency [8] | Potency [9] | activity (max response) [11] -9.65% and -2.21% | Potency [10]
